Test [1] has as its system transactivating tegument protein VP16 (Human herpesvirus 1). The test can be described thus: compounds suppressing VP16-driven luciferase signal – cell-based, luminescence, single concentration, counter-screen for SRC2 inhibitor project (AID 652007; in the data active = inhibition above about 36%). The conditions noted are these: cell-based VP16 transactivation luciferase reporter, at 8.9 µM, stronger effect = higher value. A general note: Counterscreens check selectivity or assay interference.

Test [2] concerns the target Nuclear receptor coactivator 2 (Homo sapiens) (UniProt Q15596). The test is described as follows: inhibition of GAL4-SRC2 driven luciferase expression – cell-based, luminescence, HEK293, triplicate, confirmation (AID 652008).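 Note: 0% = DMSO-treated cells and 100% = Gossypol at 36 µM.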 The conditions noted are these: HEK293 GAL4-SRC2 luciferase reporter, at 8.9 µM, stronger effect = higher value. A general note: In a reporter assay the amount or activity of a reporter protein is the signal.

Unmarked numbers belong to inactive results. The source made the active and inactive calls.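 Rule for the calls, unless noted: active = mean inhibition above 46.5%, the solvent-only control mean plus 3 SD; inactive = the rest.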

Sequence of Nuclear receptor coactivator 2 (Homo sapiens) (Q15596 whole entry, looked up, the tested form may be a part): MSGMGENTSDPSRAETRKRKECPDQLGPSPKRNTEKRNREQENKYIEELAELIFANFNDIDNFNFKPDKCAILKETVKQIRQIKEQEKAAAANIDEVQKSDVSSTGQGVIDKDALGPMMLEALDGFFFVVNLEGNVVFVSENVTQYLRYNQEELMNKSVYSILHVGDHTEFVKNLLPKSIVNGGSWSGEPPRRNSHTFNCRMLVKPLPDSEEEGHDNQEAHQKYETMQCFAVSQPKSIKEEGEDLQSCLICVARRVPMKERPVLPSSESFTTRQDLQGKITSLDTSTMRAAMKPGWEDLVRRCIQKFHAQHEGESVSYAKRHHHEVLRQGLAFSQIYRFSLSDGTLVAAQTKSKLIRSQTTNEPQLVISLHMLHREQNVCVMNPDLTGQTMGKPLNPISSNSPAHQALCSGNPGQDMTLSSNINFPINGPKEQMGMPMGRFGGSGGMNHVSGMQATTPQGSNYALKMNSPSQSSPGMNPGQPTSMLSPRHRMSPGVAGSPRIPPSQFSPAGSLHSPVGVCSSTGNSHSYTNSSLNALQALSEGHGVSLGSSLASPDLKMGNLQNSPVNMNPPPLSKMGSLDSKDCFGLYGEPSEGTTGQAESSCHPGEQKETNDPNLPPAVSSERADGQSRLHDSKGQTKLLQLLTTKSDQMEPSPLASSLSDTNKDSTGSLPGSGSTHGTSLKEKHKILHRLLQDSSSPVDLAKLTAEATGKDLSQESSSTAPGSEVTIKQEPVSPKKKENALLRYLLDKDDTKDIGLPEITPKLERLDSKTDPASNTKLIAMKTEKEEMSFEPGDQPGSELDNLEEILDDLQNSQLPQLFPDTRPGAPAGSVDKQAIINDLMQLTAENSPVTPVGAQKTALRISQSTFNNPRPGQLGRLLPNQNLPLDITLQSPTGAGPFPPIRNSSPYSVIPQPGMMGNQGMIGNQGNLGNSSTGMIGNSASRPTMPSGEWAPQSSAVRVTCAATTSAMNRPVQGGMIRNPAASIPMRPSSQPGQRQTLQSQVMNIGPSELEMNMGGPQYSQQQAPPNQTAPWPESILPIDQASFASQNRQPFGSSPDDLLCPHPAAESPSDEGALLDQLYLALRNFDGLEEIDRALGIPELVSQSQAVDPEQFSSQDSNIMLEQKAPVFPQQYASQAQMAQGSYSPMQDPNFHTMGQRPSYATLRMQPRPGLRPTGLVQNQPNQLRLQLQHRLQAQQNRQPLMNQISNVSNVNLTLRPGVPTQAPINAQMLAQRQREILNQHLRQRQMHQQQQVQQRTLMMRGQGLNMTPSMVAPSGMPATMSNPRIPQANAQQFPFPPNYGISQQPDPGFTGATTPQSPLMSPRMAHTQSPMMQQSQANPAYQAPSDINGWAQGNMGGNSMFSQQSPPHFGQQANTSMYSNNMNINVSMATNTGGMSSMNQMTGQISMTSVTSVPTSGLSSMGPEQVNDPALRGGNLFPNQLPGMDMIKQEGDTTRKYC

As usually defined, the inhibition is the change of the read-out against control, counted positive when it falls. For the compound `COc1ccc(CCNc2ncnc3cc(OC)c(OC)cc23)cc1OC`, the inhibition was 0.49% in test [1] and 16.4% in test [2].
As for `Cc1nc(=O)c(-c2ccccc2)c(C)n1-c1ccccc1Cl`, the inhibition in test [1] was -4.06%; in test [2] it was -36.8%.
In the same order, the values of `COc1ccccc1/C=C/C(=O)c1cc(Br)ccc1OC(=O)c1ccco1` are -1.7% and -2.06%.
Taken in the same sequence, the figures for `CC/C=C\[C@H](O)[C@H](O)C1=C(C)C(=O)[C@]2(O1)C(=O)N[C@@](OC)(C(=O)c1ccccc1)C2O` (some centres undefined) were -28.1% and -3.87%.
In the case of `CCOc1ccc(C(=O)CCC(=O)Nc2cccc(S(=O)(=O)N3CCCCC3)c2)cc1`, the inhibition in test [1] is 4.55%; in test [2], 44.2%.
With `CN(C)c1ccc(/C=C2\SC(=O)N(CCc3nnc(N)s3)C2=O)cc1`, the inhibition in test [1] is -23.4%; in test [2], 27.1%.
Turning to `Nc1cccc(-c2cc3ccccc3oc2=O)c1`, the figures for the inhibition in test [1] and in test [2] were 22.1% and 56.9% (active), respectively.
Consider `CCC1CCCCN1S(=O)(=O)c1ccc(NC(=O)c2nc(S(C)(=O)=O)ncc2Cl)cc1` (centres undefined), for which the figures for the inhibition in test [1] and in test [2] were 96.7% (active) and 72.7% (active), respectively.
Regarding `Cc1cc(NC(=O)c2ccccc2)c(Cl)cc1N`, the inhibition is 25.4% in test [1] and 52.1% (active) in test [2].
Regarding `CC(C)(C)c1nnc2sc(SCC(=O)c3cccs3)nn2c1=O`, the inhibition was 15.5% in test [1] and 30% in test [2].
For `CC(c1ccccc1)N1CCN(C(=O)CCl)CC1` (centres undefined), the values for the inhibition in test [1] and in test [2] were 17.4% and 43.9%, respectively.
Taken in the same sequence, the figures for `Cc1ccc(NC(=O)CCN2CCCCC2)cc1` were -25% and 32.5%.
With `COc1ccccc1C(C)NC(=O)C1CCN(S(=O)(=O)c2cccs2)CC1` (centres undefined), the inhibition in test [1] is -3.74%; in test [2], 6.18%.
On to `COc1ccc(OC)c(C2C(C#N)=C(N)Oc3c2c(C)nn3-c2cccc(Cl)c2)c1` (centres undefined), for which the inhibition is 3% in test [1] and 4.46% in test [2].
Take `Cc1nc(SCCC(=O)O)c2cc(-c3ccccc3)sc2n1`: the inhibition was 48.6% (active) in test [1] and 80.1% (active) in test [2].
Taken in the same sequence, the figures for `Cc1ccc(NC(=O)C2CCN(C(=O)c3ccccc3C)CC2)nc1` were -5.97% and -11.5%.
Consider `COc1ccc(CNC(=O)COC(=O)CCCOc2ccc(Cl)cc2Cl)cc1`, for which the figures for the inhibition in test [1] and in test [2] were 13% and 15.7%, respectively.
For the compound `Cc1cc(C2=NNC(=NC3CC3)SC2)c(C)n1Cc1ccco1`, the inhibition in test [1] was 78.6% (active); in test [2], 93.6% (active).
Turning to `c1c2c(cc3sc(N4CCCCC4)nc13)OCCO2`, the results for the inhibition in test [1] and in test [2] were -48.9% and 7.6%, respectively.
With `CCCCOc1ccc(C2(C)NC(=O)NC2=O)cc1` (centres undefined), the inhibition in test [1] is -7.32%; in test [2], -2.28%.
Take `CS(=O)(=O)N1CCC(C(=O)NCc2ccccc2)CC1`: the inhibition in test [1] is -4.73%; in test [2] it was -13.2%.
In the same order, the values of `CCOC(=O)[C@]12CCCC=C1N(Cc1cccc3ccccc13)C(=O)[C@H](CC(=O)N1CCOCC1)C2` are -7.43% and -11%.
Take `Cc1cccc(C)c1Nc1nnc(SC(C)C(=O)Nc2c(C)n(C)n(-c3ccccc3)c2=O)s1` (centres undefined): the results for the inhibition in test [1] and in test [2] were -15.1% and -13.2%, respectively.
As to `COCCn1c(SCC(=O)/C=C2\N(C)c3ccccc3C2(C)C)nnc1-c1ccncc1`, the inhibition in test [1] was -4.56%; in test [2], 8%.
With `Cc1ccc(S(=O)(=O)C[C@@H]2OC[C@H](C)N2S(=O)(=O)c2ccc(C)cc2)cc1`, the inhibition is 1.93% in test [1] and -6.07% in test [2].
In the same order, the values of `c1ccc(-c2csc3ncnc(NCc4ccccn4)c23)cc1` are -7.12% and 4.33%.
As for `O=C(NCc1ccco1)/C(=C/c1cccc([N+](=O)[O-])c1)NC(=O)c1ccco1`, the inhibition in test [1] is -6.26%; in test [2], -17.7%.
Taken in the same sequence, the figures for `Cc1csc2ncnc(N3CCN(C(=O)Nc4ccc(OC(F)(F)F)cc4)CC3)c12` were 1.45% and 26.6%.
On to `Cc1ccc2nc(C)cc(Nc3ccc4c(c3)OCCO4)c2c1`, for which the inhibition was -23.7% in test [1] and 0.71% in test [2].
With `CCc1nnc(NC(=O)c2nc(S(=O)(=O)Cc3ccc(C)cc3)ncc2Cl)s1`, the inhibition was 48.1% (active) in test [1] and 58.3% (active) in test [2].
In the same order, the values of `COc1cc(OC)c(CN2CCc3c([nH]c4ccccc34)C2)cc1Br` are -7.11% and -4.79%.
In the same order, the values of `c1ccc(C2=Nn3c(nnc3-c3ccncc3)SC2)cc1` are -2.29% and 34.6%.
With `Cc1ccc(NS(=O)(=O)c2cccc(C(=O)NCCCN3CCCC3=O)c2)cc1`, the inhibition in test [1] is -1.94%; in test [2], 0.08%.
In the same order, the values of `Nc1ccc(OC(=O)Nc2ccc(O)cc2)cc1` are 31.8% and 73.7% (active).
In the same order, the values of `C=CCNC(=S)NCc1ccccc1` are -11.1% and -24.7%.
Taken in the same sequence, the figures for `Cc1cc(-c2ccccc2)n(-c2cc(N/N=C/c3ccccc3O)ncn2)n1` were -0.63% and 51.5% (active).
As for `CCN(CC)S(=O)(=O)c1ccc(Cl)c(NC(=O)COc2ccc(OC)cc2[N+](=O)[O-])c1`, the inhibition in test [1] was -24.3%; in test [2], -28.8%.

Values taken from PubChem BioAssay.
